Bioassay records (PubChem BioAssay)
KB-3-1 tox – kills parental KB-3-1 adenocarcinoma cells; 1.4% of 400,000 active; KB-3-1 viability, CellTiter-Glo ATP luminescence, 72 h; Potency, µM (highest dose often 46.1 µM), most hits filed as cytotoxic; also: % is scaled to controls: 0 for no effect and ±100 for the full control effect; nearly all actives have a fitted effect of over 60% in size
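Viability of parental KB-3-1 cells, measured by CellTiter-Glo luminescence, followed a 72 h incubation at 37 °C with pinned compounds in phenol-red-free DMEM containing 10% FBS.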
HT1080-NT tox – kills 2HG-producing HT-1080-NT fibrosarcoma cells. HT-1080-NT fibrosarcoma viability, CellTiter-Glo ATP luminescence, 48 h. Potency, µM (titrated, usually from 46.1 µM), for the others: top-dose activity, negative = less viability, most hits filed as cytotoxic. 1.6% of 360,000 active;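 also: NT is the 2HG producing partner of a matched IDH1 knockdown line; 0% = DMSO-treated cells and -100% = media-only wells without cells; nearly all actives have a fitted effect of over 55% in size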
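Read-out is CellTiter-Glo luminescence after 10 minutes at room temperature, following 48 hours' compound treatment of HT-1080-NT cells (750 cells/well, RPMI, 5% FBS, 37 degrees C).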
SW480 rereplic – induces DNA re-replication in SW480 colon adenocarcinoma cells | AID 624297 | SW480 DNA re-replication, Hoechst DNA content imaging, 48 h | 1.8% of 340,000 active | Potency, µM (titrated, usually from 46.1 µM), inactives show at the top dose re-replication activation, hits mostly activators; also: % of control where 0% means no effect; nearly all actives have a fitted effect of over 55% in size
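Image-based read-out: total Hoechst fluorescence of nuclei (405 nm excitation, 500-530 nm emission), with hits raising the fraction of high-intensity nuclei. SW480 colon cells incubated 48 hr with compounds at 37 C.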
MCF10A rerep – inducers of DNA re-replication in MCF 10A breast cells. 2.9% of 350,000 active. MCF 10A DNA re-replication, Hoechst nuclear intensity, 48 h. Potency, µM (doses to about 46.1 µM), for inactives: top-dose activity, positive = re-replication, usual class: activators. AID 624296; also: % of control where 0% means no effect; nearly all actives have a fitted effect of over 50% in size
KB-V1 MDR tox – kills drug-selected multidrug resistant KB-V1 cells; KB-V1 MDR cells viability, CellTiter-Glo, 72 h; Potency, µM (series often up to 46.1 µM), actives largely listed as cytotoxic; 3.4% of 400,000 active; also: % is scaled to controls: 0 for no effect and ±100 for the full control effect; nearly all actives have a fitted effect of over 60% in size
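In this primary screen, KB-V1 cells overexpressing P-gp are incubated with library compounds (lowest to highest concentration) for 72 h at 37 degrees C before a luminescent ATP viability read.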
HT1080 IDH1KD tx – HT-1080 IDH1 knockdown cell toxicity (counter line). HT-1080 IDH1 knockdown viability, ATP luminescence, 48 h. Potency, µM (doses to about 46.1 µM), for the others: at the highest dose activity, negative = toxicity, usual class: cytotoxic. 2% of 360,000 active. AID 686971;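 also: 0% = DMSO wells and -100% = cell-free medium wells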
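HT-1080-IDH1KD cells (IDH1 knocked down), 750/well in RPMI with 5% FBS, treated with compound 48 h at 37 degrees C. Viability by CellTiter-Glo luminescence, normalised to DMSO and no-cell wells; concentration-response curves classed.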
Active calls of the source: *; i = inactive; ? = inconclusive; . = no result shown; [ ] = remark or other dose. Hits are enriched below; roughly 7.9% of the tested compounds scored in any of these assays. Calls follow the shape of the dose curve; as a rule, active = well fitted curve in the direction sought with a large enough effect; inconclusive = small, poorly fitted or top-dose-only effect, or another doubt; inactive = no such curve, though single readings can be large; an effect the other way counts as inactive or inconclusive. Potency is read from the fitted curve at half-maximal effect.

SMILES | KB-3-1 tox | HT1080-NT tox | SW480 rereplic | MCF10A rerep | KB-V1 MDR tox | HT1080 IDH1KD tx
C=CCn1c(SCC(=O)c2[nH]c(C)c(C(=O)OCC)c2C)nc2scc(-c3ccc(OC)c(OC)c3)c2c1=O | i | 5% | 13µM* | 3.3µM* | ? | 21%
COc1cccc(-c2csc(N3CCN(C(=S)Nc4ccccc4)CC3)n2)c1 | i | 22µM* | 3% | 4% | i | 0%[9.24 µM]
CCc1cccc(NC(=O)C2CCCN(S(=O)(=O)c3cccnc3)C2)c1 (stereo unspecified) | i | -1% | -10% | 0% | i | -4%
O=C1CCn2nc(-c3ccc(Cl)cc3)cc2N1 | 1.8µM* | -2% | -7% | -5% | ? | 12%
CCC(=O)N1Cc2cc(C(=O)NCC(F)(F)F)nc(-c3cccc(-c4cncnc4)c3)c2[C@H]1CCO | i | 4% | . | . | i | 15%
CCOc1ccc(CCN2C(=S)N([C@@H](CC(C)C)CN3CCCC3CN3C(=S)NC[C@@H]3CC(C)C)C[C@@H]2Cc2ccccc2)cc1 (stereo partly specified) | i | -1% | -9% | -4% | i | 4%
CC1CN(Cc2nc3c(c(=O)[nH]c(=O)n3C)n2CCCc2ccccc2)CC(C)O1 (stereo unspecified) | i | 0% | -11% | 2% | 3.3µM* | 2%
CCCCC(CC)Cn1c(N)c(C#N)c2nc3ccccc3nc21 (stereo unspecified) | i | ? | 9.2µM* | 4% | i | ?
O=C1CCCc2c1[nH]c1ccccc21 | i | 7% | -3% | 13% | i | 5%
CC(NC(=O)C(Cc1ccccc1)N1C(=O)C2C3CCC(C3)C2C1=O)c1ccccc1 (stereo unspecified) | i | 17% | 1% | -2% | 7.3µM* | 16%
O=C1/C(=C\c2c(NCCOCCO)nc3ccccn3c2=O)SC(=S)N1Cc1ccco1 | i | ? | -35%[1.84 µM] | 9.2µM* | ? | ?
N#CC1(NC(=O)COC(=O)c2nccnc2N)CCCCC1 | i | 4% | -6% | 0% | i | 2%
CCOC(=O)c1ccc(Nc2c(-c3ccc(OC)cc3)nc3nc[nH]n23)cc1 | i | . | . | . | i | .
COc1cc(OC)c(OC)cc1/C=C/c1nc2cc3ccccc3cc2c(=O)n1-c1ccc(F)cc1F | 12µM* | . | . | . | i | .
CCOc1ccc(S(=O)(=O)N2CCCC(C(=O)Nc3ccccc3)C2)cc1 (stereo unspecified) | i | 8% | -9% | 20% | 10µM* | 1%
c1ccc(Cn2c(CNc3nc4ccccc4n3CCN3CCCCC3)nc3ccccc32)cc1 | i | 21µM* | ? | ? | ? | 23µM*
COc1cc(S(=O)(=O)N2CCC(O)(c3cccc(C(F)(F)F)c3)CC2)ccc1-n1cnnn1 | i | ? | ? | 7.3µM* | ? | ?
Cc1cccc(-c2ncc(CN3CCN(CCC(C)C)C(CCO)C3)cn2)c1 (stereo unspecified) | i | -11% | 23µM* | -2% | ? | -7%
CCc1nc2sc(C#N)c(N)c2c2c1CCCC2 | i | 3% | 2% | 22% | i | 4%[9.24 µM]
O=C(O)C1=C[C@@H](c2ccc(C(F)(F)F)cc2)C[C@@H](OCc2ccc(CO)cc2)O1 | i | 16% | -2% | 11% | 18µM* | 15%
CC(=O)N1CCOc2cc(S(=O)(=O)NCc3ccc(C)cc3)c(Cl)cc21 | i | . | . | . | i | .
COCCNC(=O)C1(C)CCCN(C(=O)c2ccc(C#N)cc2)C1 (stereo unspecified) | i | ? | . | . | i | 2%
COc1cc2c(cc1NC(=O)CN1C(=O)NC3(CCc4ccccc43)C1=O)oc1ccccc12 (stereo unspecified) | i | 23µM* | ? | ? | ? | 15µM*
COc1ccc(NC(=O)Nc2nnc(C(C)C)s2)cc1 | ? | -3% | -9% | -2% | 16µM* | -12%
CC1(C(=O)NS(=O)(=O)Cc2ccccc2C(F)(F)F)CCN1C(=O)c1cccc(F)c1 (stereo unspecified) | i | 0% | . | . | i | 14%
SMILES | KB-3-1 tox | HT1080-NT tox | SW480 rereplic | MCF10A rerep | KB-V1 MDR tox | HT1080 IDH1KD tx
Cc1ccc(OC(=O)c2oc3ccc(F)cc3c2C)c(C)c1 | i | -18% | 18µM* | ? | i | 7%
CCOc1ccc(NC(=O)c2c(OC)cccc2OC)cc1 | i | -11% | -5% | 0.65µM* | i | -3%
COc1ccc2c(=O)n3nc(Nc4cccc(N5CCN(C)CC5)c4)sc3nc2c1 | i | . | . | . | i | .
O=C1CC(/C=C/c2ccccc2)(C(=O)NC2CCCC2)N1c1ccc(S(=O)(=O)N2CCCC2)cc1 (stereo unspecified) | i | -2% | 12% | ? | 2.9µM* | -6%
O=C1CN(C(=O)c2cc(Br)c(Br)s2)c2ccccc2N1 | ? | ? | ? | ? | ? | 21µM*
Cc1cc(C)nc(N2CCCC(C(=O)NCc3cccs3)C2)n1 (stereo unspecified) | i | 8% | -9% | -10% | 16µM* | 3%
CN(C)c1cccc(S(=O)(=O)N2CCCN(S(=O)(=O)c3ccc4c(c3)OCCO4)CC2)c1 | i | . | . | . | i | .
Cc1ccc(-n2nc3ccc(NC(=O)C(C)C)cc3n2)cc1 | ? | -4% | 9% | 4% | i | -1%
CCOC(=O)c1c(C(=O)OCC)c(C)n(CCc2ccc(OC)c(OC)c2)c1C | i | 8% | 9.2µM* | 4% | i | 5%
COc1ccc(OC)c(CCNC(=O)Cn2nc(C)n3c(cc4sccc43)c2=O)c1 | i | . | . | . | i | .
Cc1ccc(N2CCN(C(=O)c3cnn(-c4ccc(F)cc4F)c3C3CCN(C(=O)OC(C)(C)C)CC3)CC2)c(C)c1 | i | . | . | . | i | .
O=C(CSCc1cccc(Br)c1)N/N=C/c1ccc2c(c1)OCO2 | 18µM* | -3% | ? | ? | i | -21%
O=C1NC(c2ccccn2)Nc2sc3c(c21)CCC3 (stereo unspecified) | i | -19% | 0% | 16µM* | i | -26%
Cc1cc(C)cc(NC(=O)c2cc(S(=O)(=O)N3CCCCCC3)cn2C)c1 | i | . | . | . | i | .
CCOc1ccc2c(C)c(Cl)c(=O)oc2c1 | i | -1% | -3% | -9% | i | -3%
Cc1ccc(C(=O)c2oc3nc(C)cc(C)c3c2N)cc1 | i | -3% | ? | 9.2µM* | ? | -15%
CCN(CC)c1ccc2cc(C#N)c(=O)oc2c1 | i | 20% | 1% | 9% | i | 20%
Cc1cccc(CSCCNC(=S)Nc2ccccc2)c1 | ? | -10% | 0% | 17% | 18µM* | -11%
COCCCNC(=O)c1ccc(Cn2c(=O)c3ccccc3n(Cc3c(C)cc(C)cc3C)c2=O)cc1 | i | . | . | . | i | .
CCCNC(=O)c1c(N)n(-c2cc(OC)cc(OC)c2)c2nc3ccccc3nc12 | i | -19% | 9.2µM* | 16µM* | i | -25%
O=C(/C=C/c1ccccc1)CC(O)(c1ccccc1)C(F)(F)F (stereo unspecified) | i | 13µM* | ? | 0% | 23µM* | 10µM*
